Source: PubChem (National Center for Advancing Translational Sciences (NCATS))
L3MBTL1 inh: qHTS Assay for the Inhibitors of L3MBTL1. Lethal(3)malignant brain tumor-like protein 1 (Homo sapiens), Q9Y468. AlphaScreen L3MBTL1–H3K9me1 peptide binding. Potency, µM (top dose mostly 57.1 µM), for the others: at the highest dose activity, negative = inhibition, most hits filed as inhibitors. 230,000 tested, 0.66% active. AID 485360, 2010; note: % is set by controls: 0 for no effect and ±100 for the full control effect; nearly all actives have a fitted effect of over 60% in size
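First, the protein-peptide complex forms for 30 min at room temperature (L3MBTL1 50 nM, biotinylated H3K9me1 peptide 75 nM). Next, compounds are pin-transferred and incubated 30 min. Finally, AlphaScreen beads are added and read after 30 min.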
BAZ2B block: qHTS Assay for Inhibitors of BAZ2B | Bromodomain adjacent to zinc finger domain protein 2B (Homo sapiens), Q9UIF8 | AlphaScreen BAZ2B-H3K14Ac peptide displacement | Potency, µM (top dose mostly 114 µM), without a hit: at the top dose activity change, negative = inhibition, actives largely listed as inhibitors | 360,000 tested, 4.4% active; note: % is set by controls: 0 for no effect and ±100 for the full control effect; nearly all actives have a fitted effect of over 60% in size
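AlphaScreen displacement of biotin-H3(5-23)K14Ac peptide (50 nM final) from BAZ2B (50 nM final) in PBS pH 7.4, 0.01% Tween-20; complex preformed 30 min RT, then compounds (top 110 uM) 30 min RT, beads 20 min dark.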
HP1b binding inh: HTS for Inhibitors of HP1-beta Chromodomain Interactions with Methylated Histone Tails. Potency, µM (highest dose often 114 µM), for the others: top-dose activity change, negative = inhibition, usual class: inhibitors. Chromobox protein homolog 1 (Homo sapiens), P83916. AID 540317, 2011. AlphaScreen HP1-beta / biotin-H3K9me3 peptide binding. 390,000 tested, 0.56% active; note: nearly all actives have a fitted effect of over 70% in size
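AlphaScreen: HP1-beta (50 nM) preformed 30 min with biotin-H3(1-18)K9me3 peptide (50 nM) in PBS pH 7.4, 0.01% Tween-20. Compound added for 30 min at RT, then streptavidin donor/nickel chelate acceptor beads (10 ug/mL) for 30 min.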
G9a inh: qHTS Assay for Inhibitors of Histone Lysine Methyltransferase G9a | 350,000 tested, 8.8% active | AID 504332, 2011 | G9a H3K9 monomethylation, AlphaScreen, 2 h | Potency, µM (top dose mostly 102 µM), inactives show at the highest dose activity, negative = inhibition, usual class: inhibitors; note: % is set by controls: 0 for no effect and ±100 for the full control effect; nearly all actives have a fitted effect of over 75% in size
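Quantitative HTS format: methyltransferase activity on a biotin-tagged H3K9 peptide is measured by AlphaScreen, using a rabbit anti-monomethyl-H3K9 antibody with streptavidin donor and anti-IgG acceptor beads. Final levels are 20 nM enzyme, 500 nM peptide, 20 uM SAM; 2 h RT.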
JMJD2A Tudor: qHTS Assay for Inhibitors of JMJD2A-Tudor Domain | Potency, µM (highest dose often 114 µM), for the others: top-dose activity change, negative = inhibition, hits mostly inhibitors | 390,000 tested, 4.4% active | Lysine-specific demethylase 4A (Homo sapiens), O75164 | AlphaScreen JMJD2A-Tudor / H3K4me3 peptide binding; note: % is set by controls: 0 for no effect and ±100 for the full control effect; nearly all actives have a fitted effect of over 50% in size
* = called active by the depositor; u = inconclusive; x = no result shown; ! = a repeat was not active; [ ] = dose if it differs, or a comment. This is a sample that favours compounds with a hit; in the whole collection about 11% have one here. Calls come from the whole dose curve; as a rule, active = well fitted inhibition curve with a large enough effect; inconclusive = small, poorly fitted or top-dose-only effect; inactive = no such curve, though single readings can be large or run the other way. Potency is the fitted concentration of half-maximal effect.

SMILES	L3MBTL1 inh	BAZ2B block	HP1b binding inh	G9a inh	JMJD2A Tudor
CC(=O)Nc1ccc(S(=O)(=O)N2CCC(N3CCCCC3)CC2)cc1	x	-4.9%	32.0%[57 µM]	-3.1%	-7.0%
COc1cccc(-n2c(=O)c3ccccc3n3c(=S)[nH]nc23)c1	x	-19.7%	-2.2%	1.58µM*	11.2µM*
O=C(Nc1cccc(F)c1)N1CC[C@@]2(CCCNC2)C1	x	x	x	-15.4%[12.7 µM]	x
CN(C)CC(CCCCC(CN(C)C)C(=O)c1ccccc1)C(=O)c1ccccc1 (centres undefined)	-7.1%	-20.1%	21.7%	50.1µM*	-25.6%
CCN(C(=O)CSc1nc2ccccc2n1CC(=O)Nc1ccccc1C)c1ccccc1	x	u	13.5%	-6.9%[12.7 µM]	-23.8%
COc1ccccc1CNC(=O)c1ccc(Br)o1	-2.5%	-2.7%	51.9%	35.5µM*	-18.6%
CCOC(=O)C1CCN(S(=O)(=O)c2cc(Br)cc3c2N(C(=O)CC)CC3)CC1	x	0.1%	19.2%	9.1%[59 µM]	-7.5%
CCOC(=O)Cc1csc(NC(=O)COc2ccc(N(C)S(=O)(=O)c3ccc(C)cc3)cc2)n1	x	2.9%	26.9%	12.9%	-17.1%
C=CCNC(=O)c1sc(=S)n(-c2ccc(C(=O)OCC)cc2)c1N	-20.5%[11.4 µM]	u	u	3.16µM*	u
O=[N+]([O-])c1nn(-c2ccc(Cl)cc2)n(O)c1=NCc1ccccc1	x	u	-10.8%	u	u
Nc1nc2ccccc2n1/N=C/c1cccnc1	x	x	30.2%	x	-4.1%
Cc1[nH]n(-c2ccccc2)c(=O)c1N=Nc1cccc(S(=O)(=O)N2CCOCC2)c1	0.1%	-2.0%	u	-1.3%	56.2µM*
NS(=O)(=O)c1ccc(N/N=C/c2cn(-c3ccccc3)nc2-c2cccs2)cc1	-5.6%	3.4%	-3.2%	10µM*	u
Cc1cccc2c1-c1sc(C(=O)N(C)c3cccc(C(F)(F)F)c3)cc1CO2	x	61.0%	154.2%	133.4%[59 µM]	98.9%
COc1ccc(-n2c(N)c(C(=O)NCc3ccco3)sc2=S)cc1	-17.8%	-5.4%	9.6%	u	-26.8%
Cc1ccc(CSc2nc3cccnc3n2Cc2ccc(C(=O)NCCc3cccs3)cc2)cc1	x	-0.3%	34.5%	3.1%[59 µM]	3.6%
CCc1nc(Nc2ccc(N3CCN(C(C)=O)CC3)cc2)c2oc3ccccc3c2n1	1.3%	50.1µM*	-0.4%	u	u
CCOc1ccc(-n2nc(CO)c(C(=O)NCc3cccc(OC)c3)n2)cc1	x	9.8%	4.7%	12.7%[59 µM]	-13.8%
O=C(CN1C(=O)CCC1=O)Nc1nc(-c2ccccn2)cs1	x	5.62µM*	27.0%	15.0%	25.1µM*
O=C(COc1cccc2ccccc12)NNC(=O)Nc1ccccc1	-7.4%	-26.4%	29.1%	u	-23.0%
O=C(NC1CCCCCC1)c1cc(-c2ccccn2)nc2ccccc12	-5.6%	-12.7%	18.6%	-12.0%	-11.9%
COc1cc2[nH]c(=S)nc(NCc3cccs3)c2cc1OC	x	2.4%	29.1%	28.2µM*	-12.8%
C(=C\c1ccccc1)/CSc1nnc(-c2ccccn2)n1Cc1ccco1	-8.0%	-35.3%	15.4%	15.8µM*	u
CCOc1ccc(NC(=O)Cn2c(=O)c(CNc3ccc(OC)cc3)cc3ccc(OC)cc32)cc1	x	-19.1%	16.7%	u	-16.2%
Cc1snc(SCC(=O)c2ccc(Cl)cc2)c1C#N	16.1%	25.5%	21.0%	20µM*	27.3%
SMILES	L3MBTL1 inh	BAZ2B block	HP1b binding inh	G9a inh	JMJD2A Tudor
COc1ccc(-c2cccc(NS(=O)(=O)c3ccc(C)s3)c2)nn1	x	-0.5%	28.4%[57 µM]	4.7%[59 µM]	-4.5%
CCCc1nc2ccccc2c(=O)n1/N=C/c1ccccc1O	-4.6%	-5.3%	49.8%	12.1%	-19.0%
S=C(Nc1cccc(Cl)c1)N(CCCN1CCCC1)Cc1cccn1Cc1ccc(Cl)cc1	x	u	-18.3%	35.5µM*	31.6µM*
Cc1cc(C)n(CC(=O)NC2CCCCC2C)c(=O)c1C#N (centres undefined)	2.8%	10.0%	22.8%	-1.8%	-14.1%
CC(=O)Nc1ccc(S(=O)(=O)N2CCC(N3CCCCCC3)CC2)cc1	-3.0%	-30.1%	u	39.8µM*	20µM*
C#CCN(Cc1ccco1)C(=O)c1cc(COc2ccc(F)cc2Cl)on1	-22.0%	70.8µM*	62.7%	x	-12.8%[11.4 µM]
COc1cccc(CCC(=O)Nc2cc3c(cc2C(=O)O)OCCCO3)c1OC	10.4%	-19.7%	20.9%	7.94µM*	-14.3%
CCN(CC)c1ccc(/C=N/O)cc1	-4.8%	-27.9%	18.5%	u	-21.6%
CCCCC1C(=O)N(c2ccccc2)N(c2ccc(O)cc2)C1=O (centres undefined)	2.8%	5.1%	u	3.55µM*!	56.2µM*
Nc1c(-c2cccc([N+](=O)[O-])c2)nc2ccccn12	-8.2%	u	-11.5%	79.4µM*	-34.7%
C/C(=N/NC(=O)CNC(=O)c1cccnc1)c1cccc([N+](=O)[O-])c1	x	-16.3%	27.8%	66.5%[59 µM]	-9.1%
CC(C)Oc1ccc(-c2cc(=O)[nH]c(=O)[nH]2)cc1	-1.2%	-3.8%	18.3%	18.8%[59 µM]	-6.7%
COc1ccc(N=C2NC(=O)/C(=C/c3ccco3)S2)cc1	x	39.8µM*	26.4%	44.7µM*	-29.4%
COc1ccc(Cl)cc1NC(=O)Cn1cc(C(=O)c2ccncc2)c(=O)c2cc(C)ccc21	x	-0.4%	10.7%[57 µM]	7.8%[59 µM]	-20.1%
CN1CCCC(CC2Oc3ccccc3Sc3ccccc32)C1 (centres undefined)	-2.3%	50.1µM*	u	u	8.91µM*
O=C(Nc1ccc(Nc2ccccc2)cc1)Nc1ccccc1Cl	-22.0%	20µM*	u	7.94µM*	u
O=[N+]([O-])c1ccccc1N/N=C/c1cc2ccccc2nc1Cl	x	u	0.7%	50.1µM*	u
COc1ccc(CN(C)CC(=O)NC(=O)NCc2ccccc2)c(OC)c1	1.1%	-1.8%	26.3%	-3.4%	-17.5%
CCOC(=O)c1cnc2c(Cl)cc(Cl)cc2c1Nc1ccccc1OC	x	0.2%	36.7%	-3.6%[59 µM]	-6.2%
COc1ccc(Cn2ccnc2)cc1Br	x	50.1µM*	5.5%	u	u
